Screens as filed in PubChem.
aDG glyco act – alpha-DG glycosylation activation. 360,000 tested, 0.22% active. activation, % at 10 µM. Pro5-aDG cells, alpha-DG glycosylation AlphaScreen (IIH6); 0% Pro5, 100% B10-LARGE cell signal;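 active means activation of at least 8% versus controls, or a plate z-score of at least 8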;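 further: Pro5 are CHO cells carrying HIG-tagged alpha-DG that lacks glycosylation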
ARNT TACC3 PPI – ARNT/TACC3 interaction disruption | 390,000 tested, 0.66% active | Q9Y6A5 | inhibition, % at 9.99 µM | AID 623870 | AlphaScreen His-ARNT PAS-B/GST-TACC3 binding, luminescence; TACC3 fragment carries E629A point mutation;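 active means mean inhibition of replicates at least 50% and at least half of replicates each reaching 50%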
A1 inh – inhibitors of the anti-apoptotic protein A1, read as caspase activation | MEF A1-2A-BIM cells, Caspase-Glo 3/7 luminescence, 3 h; percent of clofoctol response, vehicle zero | caspase activation, % (concentration not given with the values) | 330,000 tested, 0.066% active | AID 2462;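 active means over half of replicate activation scores above 10%, or exactly half above 10 with the replicate mean above 10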
AI-2 QS mod – modulators of Vibrio harveyi AI-2 quorum sensing system; 300,000 tested, 0.4% active; activity change, % at 7.5 µM; Vibrio harveyi JMH597 AI-2 luminescence/OD600 ratio, 9 h; stronger effect = lower value; strain lacks LuxN and CqsS sensors; 0 = neutral-control median; in the data active means activity change below about -75%, passing the limit was not always enough;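 further: luminescence divided by OD600 gain over 9 h not by final OD600 alone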
SUMO Mot1 rescue – SUMOylation pathway inhibition by Mot1-301 growth rescue | S. cerevisiae Mot1-301 growth rescue, ATP luminescence, 38.5C; percent above DMSO median, 100 means doubled | growth rescue, % at 18.8 µM | 320,000 tested, 1% active;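 active means every valid replicate shows activation above 250% relative to neutral control wells; inactive means the rest, any valid replicate at or below 250%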
Numbers stand for hits. Most compounds without a hit are left out; they make up all but 1.8% or so of the library.

Results for CC(C)(C)S(=O)(=O)c1cnc(-c2cnccn2)nc1N ?
aDG glyco act: inactive; ARNT TACC3 PPI: inactive; A1 inh: inactive; AI-2 QS mod: inactive; SUMO Mot1 rescue: inactive

What do the screens show for `CC(=O)N(C)C[C@@H]1Oc2cc(-c3ccc(C#N)cc3)ccc2S(=O)(=O)N([C@H](C)CO)C[C@@H]1C`?
ARNT TACC3 PPI: active

Results for CO[C@H]1C=CO[C@@]2(C)Oc3c(C)c(O)c4c(O)c(c(C=NN5CCN(C6CCCC6)CC5)c(O)c4c3C2=O)NC(=O)C(C)=CC=C[C@H](C)[C@H](O)[C@@H](C)[C@@H](O)[C@@H](C)[C@H](OC(C)=O)[C@@H]1C ?
AI-2 QS mod: -185

What do the screens show for `Nc1cc(N2CCCC2)c(Cl)cc1[N+](=O)[O-]`?
aDG glyco act: inactive; ARNT TACC3 PPI: inactive; A1 inh: inactive; AI-2 QS mod: inactive; SUMO Mot1 rescue: 307

Results for N#C[C@H]1[C@H](c2ccc(C#Cc3ccccc3F)cc2)[C@@H](CO)N1C(=O)C1CCCCC1 ?
ARNT TACC3 PPI: 46.6

What do the screens show for `O=C(Nc1c2c(nn1-c1ccccc1)CS(=O)(=O)C2)c1cc2ccccc2o1`?
aDG glyco act: inactive; ARNT TACC3 PPI: inactive; A1 inh: inactive; AI-2 QS mod: inactive; SUMO Mot1 rescue: inactive

How did CC(=O)N(CC(=O)O)c1ccccc1 do in these assays?
aDG glyco act: inactive; ARNT TACC3 PPI: inactive; A1 inh: inactive; AI-2 QS mod: inactive; SUMO Mot1 rescue: inactive

Results for CSc1ncccc1C(=O)OCC(=O)c1ccc(S(=O)(=O)N2CCCCC2)cc1 ?
aDG glyco act: inactive; ARNT TACC3 PPI: inactive; A1 inh: inactive; AI-2 QS mod: inactive; SUMO Mot1 rescue: inactive

Results for Cc1ccccc1S(=O)(=O)NNC(=O)C(=O)NNc1ccccn1 ?
aDG glyco act: inactive; ARNT TACC3 PPI: 70; A1 inh: inactive; AI-2 QS mod: inactive; SUMO Mot1 rescue: inactive

What do the screens show for `C=CCN1N=C(c2ccc(Cl)s2)CSC1=O`?
aDG glyco act: inactive; A1 inh: inactive; AI-2 QS mod: inactive; SUMO Mot1 rescue: inactive

Results for CCOC(=O)Cn1nnnc1CN(Cc1cccs1)Cc1cc2cc(C)cc(C)c2[nH]c1=O ?
aDG glyco act: inactive; ARNT TACC3 PPI: inactive; A1 inh: inactive; AI-2 QS mod: inactive; SUMO Mot1 rescue: inactive

What do the screens show for `NC(=O)c1cc(N2C(=O)C=CC2=O)ccc1Cl`?
aDG glyco act: inactive; ARNT TACC3 PPI: inactive; A1 inh: inactive; AI-2 QS mod: -82.2; SUMO Mot1 rescue: inactive

What do the screens show for `O=C(c1ccccc1F)N1CC[C@@H]2[C@H]1c1cc(-c3ccc(F)cc3)ccc1N[C@@H]2CO`?
ARNT TACC3 PPI: inactive

How did COc1ccc(NS(=O)(=O)c2ccc3c(c2)NC(=O)CO3)cc1 do in these assays?
aDG glyco act: inactive; ARNT TACC3 PPI: inactive; A1 inh: inactive; AI-2 QS mod: -81; SUMO Mot1 rescue: inactive

Results for COc1ccccc1NC(=O)c1ccc([N+](=O)[O-])o1 ?
A1 inh: inactive; AI-2 QS mod: -87; SUMO Mot1 rescue: inactive

Results for O=C(COc1ccccc1[N+](=O)[O-])N/N=C/C=C/c1ccco1 ?
aDG glyco act: inactive; ARNT TACC3 PPI: inactive; A1 inh: inactive; AI-2 QS mod: inactive; SUMO Mot1 rescue: inactive

Results for NS(=O)(=O)c1ccc(CNC(=O)/C=C/c2ccco2)cc1 ?
aDG glyco act: inactive; ARNT TACC3 PPI: inactive; A1 inh: inactive; AI-2 QS mod: inactive; SUMO Mot1 rescue: inactive

How did CCCCCCCC/C=C\CCCCCCCC(=O)NCCc1ccc(O)c(O)c1 do in these assays?
aDG glyco act: inactive; ARNT TACC3 PPI: inactive; A1 inh: 11.9; SUMO Mot1 rescue: inactive

What do the screens show for `COCCCNC(=S)N/N=C/c1ccccc1O`?
aDG glyco act: inactive; ARNT TACC3 PPI: 63.6; A1 inh: inactive; AI-2 QS mod: inactive; SUMO Mot1 rescue: inactive

How did CCCNC(=O)N(C)C[C@@H]1Oc2ncc(C#CC3(O)CCCC3)cc2C(=O)N([C@@H](C)CO)C[C@H]1C do in these assays?
ARNT TACC3 PPI: inactive

Results for O=C(CSc1ccc2nnc(-c3ccccn3)n2n1)Nc1ccc2c(c1)OCO2 ?
aDG glyco act: inactive; ARNT TACC3 PPI: 51; A1 inh: inactive; AI-2 QS mod: inactive; SUMO Mot1 rescue: inactive

What do the screens show for `NS(=O)(=O)c1cccc(NC(=O)COC(=O)Cc2n[nH]c(=O)c3ccccc23)c1`?
aDG glyco act: inactive; ARNT TACC3 PPI: inactive; A1 inh: inactive; SUMO Mot1 rescue: inactive
